{"source": "PubChem BioAssay (NCI)", "note": "The panel holds about 83,000 compounds, 20% with a hit somewhere; the sample as a whole holds those more often.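 The endpoint reported here, percent growth, reads 100 for growth as untreated, 0 for no net growth and -100 for all cells dead.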 Calls of active or inactive are those of the source. The calls were made as follows: active = growth percent below 10; inactive = the rest.", "data": [{"tested_on": "SF-539 CNS", "assay": "NCI-60 one-dose screen, 48 h (100 = growth as untreated, 0 = no growth, -100 = all killed)", "conditions": "10 µM unless noted", "values": [{"compound": "CC(=O)Nc1ccc2c(c1)c(NC(C)=O)nn2C(=O)Nc1ccc(Cc2ccccc2)cc1", "growth": "80.9% (inactive)"}, {"compound": "Cc1ccc2c(c1)O/C(=C\\c1cccc(OCC(=O)c3ccccc3)c1)C2=O", "growth": "105% (inactive)"}, {"compound": "Nc1nc(SCc2ccccc2)c2ncn(C3CCCC3)c2n1", "growth": "91.2% (inactive)"}, {"compound": "Cn1c2ccccc2c2c3c(c4c5ccccc5n(CCCCCC#N)c4c21)C(=O)N(O)C3=O", "growth": "-33% (active)"}, {"compound": "CCN(CC)Cc1cc(Nc2c3ccc(Cl)cc3nc3c(C)cccc23)ccc1O", "growth": "-96.5% (active)"}, {"compound": "CS(=O)(=O)c1ccc(-c2cnc3ccc(-c4cccc(S(C)(=O)=O)c4)nn23)cc1", "growth": "24% (inactive)"}, {"compound": "COc1ccc(CCN2CCCn3c2nc2ccccc2c3=O)cc1", "growth": "-16.3% (active)"}, {"compound": "CC#CC#Cc1cccc(=O)o1", "growth": "76.4% (inactive)"}, {"compound": "c1ccc2c(Nc3cccc4ccccc34)cccc2c1", "growth": "56.9% (inactive)"}, {"compound": "c1ccc(CSc2ncnc3nc[nH]c23)nc1", "growth": "99.5% (inactive)"}, {"compound": "O=C(O)c1cccnc1Br", "growth": "91.9% (inactive)"}, {"compound": "COc1ccc(-c2cc(-c3cccnc3)nc3sc4c(=O)n(-c5ccc(C)cc5)cnc4c23)cc1OC", "growth": "89.4% (inactive)"}, {"compound": "CNC(=O)c1cc(Oc2ccc3nc(NC(=O)Nc4ccc(CN5CCOCC5)c(C(F)(F)F)c4)sc3c2)ccn1", "growth": "16.5% (inactive)"}, {"compound": "CCN(CC)CCCC(C)NCCCNc1cccc2cccnc12", "note": "(centres undefined)", "growth": "100% (inactive)"}, {"compound": "CCCCN(CCCC)Cc1c(C)[nH]c2cc(OC)ccc2c1=O", "growth": "110% (inactive)"}, {"compound": "O=C1C[C@H](Sc2nc(-c3ccc(F)cc3)cc(C(F)(F)F)n2)[C@H]2CO[C@@H]1O2", "growth": "103% (inactive)"}, {"compound": "CCCCOc1ccc(NC(=O)n2nc(NC(C)=O)c3cc(NC(C)=O)ccc32)cc1", "growth": "95% (inactive)"}, {"compound": "CSc1ncnc2c1ncn2C1CCCO1", "note": "(centres undefined)", "growth": "103% (inactive)"}, {"compound": "Oc1ccccc1N=Cc1c(O)ccc2ccccc12", "growth": "80% (inactive)"}, {"compound": "Cn1c2ccccc2c2c3[nH]c(=O)[nH]c(=O)c3c3c4ccccc4n(C)c3c21", "growth": "39.5% (inactive)"}, {"compound": "CCOC(=O)c1c2ncccc2n2c(=O)n(-c3ccc(Cl)cc3)nnc12", "growth": "47.8% (inactive)"}, {"compound": "O=C(COc1cccc(/C=C2/Oc3ccccc3C2=O)c1)Nc1nccs1", "growth": "64.7% (inactive)"}, {"compound": "NS(=O)(=O)c1ccc(Nc2nc3n[nH]c(Nc4ccccc4)c3c(=O)[nH]2)cc1", "growth": "97.1% (inactive)"}, {"compound": "OCCNCCNc1c2ccccc2nc2ccccc12", "growth": "69.8% (inactive)"}, {"compound": "COc1ccc(OCC(=O)Nc2ccc(-c3nc4ccccc4s3)cc2C)cc1", "growth": "89.6% (inactive)"}, {"compound": "CCCCNP1(NCCCC)=NP(NCCCC)(NCCCC)=NP(NCCCC)(NCCCC)=NP(NCCCC)(NCCCC)=N1", "growth": "34% (inactive)"}, {"compound": "COCCCN=C(N)c1ccc(NC(=O)c2ccc(C(=O)Nc3ccc(C(N)=NCCCOC)cc3)cc2)cc1", "growth": "98.5% (inactive)"}, {"compound": "Cn1c2ccccc2c2c3c(c4c5ccccc5[nH]c4c21)C(=O)N(N)C3=O", "growth": "20.2% (inactive)"}, {"compound": "CCN(CC)Cc1cc(Nc2c3ccccc3nc3cc(Cl)ccc23)ccc1O", "growth": "-100% (active)"}, {"compound": "COc1nc2c(cc1S(=O)(=O)c1ccccc1)CCc1c-2cnn1-c1ccc(Cl)cc1", "growth": "100% (inactive)"}, {"compound": "CN(CC(=O)N(Cc1ccc(C2CCCCC2)cc1)c1ccc(C(=O)NO)cc1)S(=O)(=O)c1c(F)c(F)c(F)c(F)c1F", "growth": "92.7% (inactive)"}, {"compound": "COc1cc(-c2nc3ccccc3s2)ccc1NC(=O)COc1ccc(Cl)cc1", "growth": "26.7% (inactive)"}, {"compound": "CSc1[nH]c2ncnc(N)c2c1C#N", "growth": "96.3% (inactive)"}, {"compound": "O=C1Nc2c(ccc(Cl)c2Cl)/C1=C/c1cc(Br)c(O)c(Br)c1", "growth": "51.6% (inactive)"}, {"compound": "NS(=O)(=O)N(c1cc(C(F)(F)F)cc(C(F)(F)F)c1)C1CCN(Cc2ccc(F)cc2)CC1", "growth": "83.1% (inactive)"}, {"compound": "COc1nc2c(cc1S(=O)(=O)c1ccccc1)CCc1c-2cnn1Cc1ccccc1", "growth": "73.7% (inactive)"}, {"compound": "CN1CCN(Cc2ccc(NC(=O)c3[nH]ncc3Nc3ccnc4ccsc34)cc2)CC1", "growth": "2.32% (active)"}, {"compound": "CC1(C)CC(C(=O)OCCCCCCCCCCC[P+](c2ccccc2)(c2ccccc2)c2ccccc2)C(C)(C)N1O", "note": "(centres undefined)", "growth": "-93.1% (active)"}, {"compound": "C=CC[N+]1(CC)CCN=C1CCCCCCCCCCCCCCCCC", "note": "(centres undefined)", "growth": "-98.2% (active)"}]}]}
